D2 PAM-1 = positive allosteric modulators of human D2 dopamine receptor. P14416. HEK293 T-REx D2, calcium flux, EC20 dopamine potentiation. potentiation, % at 10 µM. 0.34% of 340,000 active;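 active = potentiation over 3 SD above the plate norm, cut at about 30% in these data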; note: 0% is about no effect
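Potentiation of an EC20 dopamine calcium response measured kinetically over 180 s, after a preceding 180 s compound-only read flagging agonists. Cells: inducible Hek293 Trex D2 line, 4000/well, cultured overnight at 30 C before dye loading.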
D2 PAM-2 = positive allosteric modulators of human D2 dopamine receptor; P14416; DiscoveRx D2 beta-arrestin cells, luminescence, 90 min; 100% = 57 uM dopamine signal; potentiation, % (test concentration not listed); 0.23% of 360,000 active; AID 624464; in the data active = potentiation above about 50%; inconclusive = mostly about 30% to 49%
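PathHunter beta-arrestin assay in DiscoveRx D2 cells. Compounds were added with an EC20 of dopamine (50 nM final) for 90 min at 37 deg C. Luminescence was read 1 h after detection reagent, with 57 uM dopamine as the EC100 control.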
D2 ag-1 = D2 dopamine receptor (human) agonism. HEK293 T-REx D2 cells, calcium flux agonist mode. activation, % at 2 µM. 0.53% of 340,000 active;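 active = activation over 3 SD above normal in the single-dose calcium agonist read, cut at about 30% in these data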; note: 0% is about no effect
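In this primary screen, compounds producing a positive calcium signal within 180 s of addition to tetracycline-induced, force-coupled HEK293 Trex D2 cells are flagged; cells are dye-loaded with a no-wash calcium kit beforehand.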
D2 ag-2 = agonists of human D2 dopamine receptor (beta-arrestin) | P14416 | DiscoveRx PathHunter D2 beta-arrestin, luminescence, 90 min; 100% = 57 uM dopamine signal | activation, % (no concentration beside the values) | 0.084% of 360,000 active; in the data active = activation above about 40%; inconclusive = between about 15% and that limit
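Agonist mode: compounds alone added to overnight-plated D2 PathHunter cells for 90 min at 37 C, with 57 uM final dopamine (EC100) defining full response. Beta-arrestin recruitment detected by chemiluminescent reagent, read after 1 h at ambient temperature.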
D2 antag = antagonists of human D2 dopamine receptor; P14416; HEK293 TREx D2 cells, calcium flux, dopamine EC80; inhibition, % at 10 µM; 2% of 340,000 active; AID 485344; in the data active = inhibition above about 30%; inactive = below that, where a call was filed; note: 0% is about no effect
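Antagonism is scored as inhibition of an EC80 dopamine-evoked calcium signal in a force-coupled, tetracycline-inducible HEK293 T-REx D2 line, with compound present 180 s before agonist.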
D3 arrestin ag = D3 receptor agonism confirmed, beta-arrestin readout; shares compounds with D2 ag-1; DiscoveRx D3 beta-arrestin cells, luminescence, 90 min; Potency, µM (series often up to 76.9 µM), without a hit: at the highest dose activation, actives largely listed as activators; 4% of 2,300 active; AID 720506;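 note: potency is the fitted concentration of half-maximal effect; 100% = dopamine control response; nearly all actives have a fitted effect of over 70% in size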
Target sequence (P35462 whole entry, looked up): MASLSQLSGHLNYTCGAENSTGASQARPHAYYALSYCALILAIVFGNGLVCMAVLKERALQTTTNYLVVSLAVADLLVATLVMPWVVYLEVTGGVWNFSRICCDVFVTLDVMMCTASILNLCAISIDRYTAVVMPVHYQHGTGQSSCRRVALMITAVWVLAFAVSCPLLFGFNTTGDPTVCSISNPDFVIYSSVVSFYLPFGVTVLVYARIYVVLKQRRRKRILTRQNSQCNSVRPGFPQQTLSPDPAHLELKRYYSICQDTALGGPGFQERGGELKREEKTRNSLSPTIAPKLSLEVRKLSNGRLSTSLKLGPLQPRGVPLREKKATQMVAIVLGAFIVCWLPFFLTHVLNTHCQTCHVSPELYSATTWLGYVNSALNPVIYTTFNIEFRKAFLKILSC
D2 ag-3 = counter-screen for D3 agonists: human D2 dopamine receptor agonism. shares compounds with D2 ag-1. DiscoveRx PathHunter D2 beta-arrestin, luminescence, 90 min; response scale: percent relative to full dopamine signal. Potency, µM (titrated, usually from 76.9 µM), for inactives: at the highest dose activation, hits mostly activators. 5.9% of 2,300 active. AID 720507; note: potency is the fitted concentration of half-maximal effect; % of control where 0% means no effect; nearly all actives have a fitted effect of over 70% in size
Numbers without * were called inactive; ? = inconclusive; · = no result shown. This is a sample that favours compounds with a hit; in the whole collection about 2.4% have one here. Unless noted, calls come from the whole dose curve; as a rule, active = well fitted activation curve with a large enough effect; inconclusive = small, poorly fitted or top-dose-only effect; inactive = flat fitted curve, though single readings scatter.

SMILES	D2 PAM-1	D2 PAM-2	D2 ag-1	D2 ag-2	D2 antag	D3 arrestin ag	D2 ag-3
Cc1cc(Cl)ccc1C(O)c1ncc(-c2ccc(C(F)(F)F)cc2)[nH]1 (stereo unspecified)	·	4	·	3	·	·	·
COc1ccccc1N(C)S(=O)(=O)c1ccc(Cl)c(C(=O)NC2=NCCS2)c1	-7	-4	-8	1	-2	·	·
C=CCn1c(=O)n(C(=O)OCC)c2cc(Br)ccc21	1	-6	6	1	6	·	·
CCOc1ccccc1NC(=O)CCNS(=O)(=O)c1cccc2nonc12	0	-9	1	-5	-19	·	·
CCC(CC)c1nnc(NC(=O)CS(=O)(=O)Cc2ccccc2)s1	·	9	·	0	·	·	·
Cc1c(Cl)cccc1NC(=O)Cn1nnc(-c2nc(-c3ccccc3)no2)c1N	-5	·	1	·	·	·	·
O=[N+]([O-])c1ccc(CN2CCN(c3ccccc3)CC2)o1	-8	3	-1	4	-16	4%	2%
CC(CNC(=O)c1cc2ccccn2n1)c1ccccc1 (stereo unspecified)	-1	·	0	·	·	·	·
Oc1ccc(Cl)cc1CNCc1ccc(F)cc1	-15	-24	4	-6	-2	·	·
O=C1CN(C(=O)COc2ncnc3ccccc23)c2ccccc2N1	3	-16	0	-3	-10	·	·
COc1ccc(Nc2nc(N)nc(CSc3nc(C)cc(C)n3)n2)cc1	5	3	·	-4	·	·	·
CCN(C(=O)COC(=O)c1ccc(O)cc1O)c1c(N)n(Cc2ccccc2)c(=O)[nH]c1=O	-1	1	-1	-3	-6	-3%	-5%
CC(C)Sc1ncnc2c1oc1ccccc12	-8	-15	0	-1	8	-10%	-1%
COc1cc(CNCCCSc2nnnn2C)cc(Br)c1OC	-17	·	0	·	·	·	·
CCN(CC)C(=O)COC(=O)C1CCN(S(=O)(=O)c2ccc3c(c2)OCCO3)CC1	12	0	0	6	18	2%	-3%
CCOCCCn1c(=N)c(C(=O)NCc2cccnc2)cc2c(=O)n3cc(C)ccc3nc21	-6	·	0	·	·	·	·
Oc1ccc(C(=S)N2CCN(Cc3ccccc3)CC2)cc1	-10	-18	0	-2	-13	·	·
Nc1nc(CN2CCN(c3cccc(Cl)c3)CC2)nc(N2CCCc3ccccc32)n1	-16	29	42*	?	70*	16%	?
C/C=C/c1cc(CN2CCN(c3ccccc3)CC2)c(O)c(OC)c1	-33	3	·	5	·	-5%	6%
Cc1nnc(NC(=O)CCC(=O)N2CCN(CCOc3cccc4ccccc34)CC2)s1	-24	-22	55*	?	52*	?	?
C/C(=N\NC(=O)c1nnn(-c2nonc2N)c1-c1ccc2c(c1)OCO2)c1ccccc1	24	4	10	-4	-58	-8%	-7%
N#Cc1ccccc1OCC(=O)OCCCOC(=O)COc1ccccc1C#N	-19	-4	62*	-1	15	1%	-2%
CCCCN(CC)CCCNC(=O)CN1C(=O)CSc2ccc(S(=O)(=O)N3CCOCC3)cc21	-18	-8	23	4	-22	-6%	3%
Cn1c(C(=O)N2CCC(C(=O)N3CCN(Cc4ccc5c(c4)OCO5)CC3)CC2)cc2sccc21	10	-4	5	-2	-13	·	·
O=C(c1ccco1)N1CCN(Cc2nc(-c3cccs3)no2)CC1	-11	15	4	8	-3	6%	13%
SMILES	D2 PAM-1	D2 PAM-2	D2 ag-1	D2 ag-2	D2 antag	D3 arrestin ag	D2 ag-3
CCC(=O)NC(C)C(c1cccs1)N1CCN(Cc2ccccc2)CC1 (stereo unspecified)	-15	-11	45*	-4	2	-12%	4%
Cc1ccc(C(=O)c2cn(Cc3cccc(F)c3)c3nc(C)ccc3c2=O)cc1	2	·	0	·	·	·	·
O=C1C2CCCN2C(=O)N1CCN1CCN(c2ccccc2)CC1 (stereo unspecified)	2	-23	42*	3	71*	-17%	3%
COc1ccc(/C=N/NC(=O)CCn2cnc3ccccc32)cc1	-8	-2	2	-2	4	-5%	-3%
CCOC(=O)C(NCCc1ccccc1)(NC(=O)CC)C(F)(F)F (stereo unspecified)	-6	6	2	3	-8	0%	1%
CCOc1ccccc1N1CC(C(=O)Nc2ccc3c(c2)OCCO3)CC1=O (stereo unspecified)	1	-5	0	0	-13	·	·
COc1ccccc1C1CCN(Cc2ccc(C)cc2)CC1	-27	-14	-1	-3	95*	·	·
Cc1ccccc1NC(=O)NCCCN1CCN(c2ccccc2)CC1	-22	-21	77*	?	79*	?	?
CCNc1nc(NCC)nc(N/N=C/c2ccc(N(C)C)cc2)n1	-2	-9	0	-1	-22	·	·
CCc1ccccc1NC(=O)CN1CCN(C(=O)CN2C(=O)NC3(CCCCC3C)C2=O)CC1 (stereo unspecified)	-7	2	-1	-2	-6	·	·
COCc1ccc(-c2c(-c3ccccc3OC)sc3cc4c(cc23)OCO4)cc1	8	-6	0	-2	40*	1%	-3%
O=C1C=C(O)CC(c2ccc(Cl)cc2)C1 (stereo unspecified)	4	-21	1	-1	-8	·	·
CCCN(CC(=O)Nc1ccccc1OC)C(=O)CSC(=S)N1CCCC1	1	-4	2	-5	0	2%	-3%
O=C(OCCc1cc2ccccc2c(=O)o1)c1cccc(Br)c1	10	-12	-1	-1	-4	-5%	6%
CCOC(=O)c1[nH]c2ccc(F)cc2c1NC(=O)CCN1CCOCC1	1	-9	2	-5	2	·	·
COc1ccc2ccccc2c1CN1CCN(C(=O)c2ccccc2)CC1	-15	-12	2	-2	-16	·	·
CCn1c(CN2CCCCC2)nc2cc(NC(=O)c3cc(OC)c(OC)c(OC)c3)ccc21	2	·	21	·	·	·	·
CCn1c(C)cc(/C=C2/SC(=S)NC2=O)c1C	5	-11	6	0	4	·	·

Bioassay records from PubChem.
